In the library only some 18% were active in any assay of this set; here they are far more common.
TDP1 block – blocks human tyrosyl-DNA phosphodiesterase 1; Potency, µM (highest dose often 130 µM), for the others: top-dose activity change, negative = inhibition, most hits filed as inhibitors; 0.28% of 350,000 active; AID 485290; recombinant TDP1, AlphaScreen DNA substrate cleavage; further: potency means the concentration at half of the fitted maximal effect; on the % scale 0 is the no-effect control and ±100 the full control effect; nearly all actives have a fitted effect of over 40% in size
Target sequence (Q9NUW8 whole entry, looked up): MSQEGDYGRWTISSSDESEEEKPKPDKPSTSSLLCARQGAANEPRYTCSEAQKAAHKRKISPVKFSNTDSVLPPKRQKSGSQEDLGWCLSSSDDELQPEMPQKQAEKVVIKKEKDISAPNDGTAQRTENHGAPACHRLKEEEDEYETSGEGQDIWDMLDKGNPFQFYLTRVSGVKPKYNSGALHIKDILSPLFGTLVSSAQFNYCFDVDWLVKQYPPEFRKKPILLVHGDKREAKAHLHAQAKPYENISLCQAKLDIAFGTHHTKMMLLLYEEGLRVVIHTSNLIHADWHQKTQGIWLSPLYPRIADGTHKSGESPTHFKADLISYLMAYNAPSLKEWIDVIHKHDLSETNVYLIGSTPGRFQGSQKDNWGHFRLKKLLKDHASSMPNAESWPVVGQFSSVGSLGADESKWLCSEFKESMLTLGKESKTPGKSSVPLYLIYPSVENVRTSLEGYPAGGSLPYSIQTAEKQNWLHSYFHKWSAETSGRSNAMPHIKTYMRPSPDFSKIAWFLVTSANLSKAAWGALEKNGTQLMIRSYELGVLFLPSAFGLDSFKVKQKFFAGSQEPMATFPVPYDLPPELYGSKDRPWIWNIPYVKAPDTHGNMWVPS
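Enzyme-compound mixtures sat 15 min at room temperature, followed by a 5 min reaction with 15 nM final substrate and 10 min with AlphaScreen beads. Recombinant human Tdp1 was used at 1 nM final.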
HepG2 viability – counter-screen for TGF-b inhibitors: cytotoxicity in HepG2 cells; HepG2 CAGA-GFP viability, ATP luminescence, 18 h; Potency, µM (series often up to 46.1 µM), for the others: at the top dose activity change, negative = cytotoxicity, usual class: cytotoxic; 0.76% of 410,000 active; AID 588856; further: potency means the concentration at half of the fitted maximal effect
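HepG2 CAGA-GFP cells (1000/well, DMEM with 1% FBS) received compound, then TGF-beta at 500 pg/mL final, and were incubated 18 hours at 37 degrees C. Viability was read by CellTiter-Glo luminescence. Media-only wells were set as complete cell-killing and DMSO as no toxicity.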
DT40 TDP1 no CPT – qHTS for Inhibitors of human tyrosyl-DNA phosphodiesterase 1 (TDP1): qHTS in cells in absence of CPT. DT40 Tdp1-/- hTDP1 cells, no CPT, ATP luminescence, 48 h. Potency, µM (series often up to 46.2 µM), for the others: at the top dose activity change, negative = growth inhibition, most hits filed as inhibitors. 15% of 420,000 active; further: potency means the concentration at half of the fitted maximal effect; on the % scale 0 is the no-effect control and ±100 the full control effect; nearly all actives have a fitted effect of over 55% in size
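Camptothecin absent (DMSO only). Human TDP1-complemented DT40 knockout cells, 400 cells/well, 37 °C for minimum 48 hr; ATP measured via CellTiter-Glo, 30 min dark incubation, luminescence.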
TGFb inhibitor – TGF-b pathway inhibition; Potency, µM (top dose mostly 46.1 µM), without a hit: at the highest dose activity, negative = inhibition, hits mostly inhibitors; 1.2% of 410,000 active; HepG2 CAGA-GFP TGF-b/SMAD3 reporter, GFP fluorescence, 18 h; TGF-beta stimulated, 500 pg/mL final; AID 588855; further: potency means the concentration at half of the fitted maximal effect; on the % scale 0 is the no-effect control and ±100 the full control effect; nearly all actives have a fitted effect of over 65% in size
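TGF-beta reporter screen: HEPG2 CAGA-GFP, 1% FBS, 500 pg/mL TGF-beta final, 18 h; per-cell GFP summed per well; curves fitted and categorized by class.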
TDP1 cell CPT – DT40-hTDP1 cell growth loss with CPT | Potency, µM (titrated, usually from 46.2 µM), without a hit: top-dose activity change, negative = growth inhibition, most hits filed as inhibitors | 12% of 420,000 active | chicken DT40 Tdp1-/-;hTDP1 cells + 20 nM CPT, ATP luminescence, 48 h | AID 686979; further: potency means the concentration at half of the fitted maximal effect; on the % scale 0 is the no-effect control and ±100 the full control effect; nearly all actives have a fitted effect of over 55% in size
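Chicken DT40 Tdp1-/- cells complemented with human TDP1, 400 cells/well, exposed to compounds plus 20 nM camptothecin for at least 48 h at 37 C; viability read as ATP content by CellTiter-Glo luminescence.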
IL-1B inflam inh – blocks inflammasome-driven IL-1 beta release; activity change, % at 57.5 µM; THP-1 LPS/ATP IL-1B secretion, AlphaLISA, 16 h; stronger effect = lower value; 4.7% of 360,000 active; in the data active means activity change below about -50%; inconclusive means mostly about -30% to -49%; further: on the % scale 0 is the no-effect control and ±100 the full control effect
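THP-1 cells pretreated 1 hr with compounds (up to 57.5 uM final), then stimulated with LPS (250 ng/mL final) plus ATP (1.25 mM final); secreted IL-1B measured by AlphaLISA after 16 hr, decreased signal indicating inhibition.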
Active calls of the source: *; i = inactive; ? = inconclusive; . = not tested or not shown; [ ] = another dose, or the depositor's remark. Unless noted, the call rests on the fitted dose curve; in most records, active means well fitted curve in the direction sought with a large enough effect; inconclusive means small, poorly fitted or top-dose-only effect, or another doubt; inactive means no such curve, though single readings can be large; an effect the other way counts as inactive or inconclusive.

SMILES	TDP1 block	HepG2 viability	DT40 TDP1 no CPT	TGFb inhibitor	TDP1 cell CPT	IL-1B inflam inh
COc1cc(NC(=O)C2CC(c3c(F)cccc3Cl)=NO2)cc(OC)c1OC (centres undefined)	.	-18%	10µM*	-5%	?	-16
Cc1ccc(S(=O)(=O)Nc2cc(C)cn(Cc3ccccc3)c2=O)cc1	.	-17%	16µM*	-1%	21µM*	9
O=C(CNC(=O)c1ccc(Br)cc1)NC1=NCCS1	7%	-2%	-7%	0%	12%	17
CCN(CC)S(=O)(=O)c1ccc(=O)n(CC(=O)N2CCCc3cc(C)ccc32)c1	0%	-7%	-11%	-18%	-6%	?
CCOC(=O)Cc1csc(NC(=O)c2cc(-c3ccncc3)nc3ccccc23)n1	2%	-17%	?	-3%	16µM*	30
Cc1cc(C)c(C)c(S(=O)(=O)NC(C(=O)NCCc2ccco2)C(C)C)c1C (centres undefined)	1%	-16%	-22%	-9%	-7%	0
COc1c(OC(C)=O)ccc(/C=C/c2ccc3cccc(OC)c3n2)c1[N+](=O)[O-]	5%	-49%	18µM*	-9%	26µM*	-85*
COc1ccc(Nc2c3c(nc4ccc(C)cc24)CCC3)cc1	.	-39%	?	?	?	-13
Cc1ccc(CN2CCN(c3cccc4[nH]ccc34)CC2)cc1	.	-29%	?	-22%	16µM*	27
COc1ccc(NC(=O)CSc2nc(=O)n(CCN3CCOCC3)c3c2CCC3)cc1	.	3%	9%	0%	-5%	-1
C[C@H]1CN([C@@H](C)CO)C(=O)CCCn2cc(nn2)CO[C@@H]1CN(C)C(=O)Nc1ccccc1F	.	-1%	?	15%	-11%	22
OC[C@@H]1CN(Cc2ccccc2)C[C@H](n2cnc3c(Nc4ccccc4)ncnc32)O1	.	-7%	-22%	9%	-20%	-13
O=C(c1cc(-c2cccs2)nc2ccccc12)N1CCN(c2ccccc2)CC1	7%	-29%	?	0%	?	-12
CCOc1ccc(NC(=O)Cn2nnc(-c3ccccc3NC(=O)c3cccs3)n2)cc1	1%	-7%	?	3%	?	42
CC1(C(=O)NS(=O)(=O)c2ccccc2Cl)CCN1C(=O)C1(c2ccccc2)CC1 (centres undefined)	.	2%	-2%	-5%	-25%	-12
O=C(CN1CCOCC1)N1CCc2ccccc2C(c2ccccc2)C1 (centres undefined)	8%	24%	?	19%	-21%	10
COc1ccc(CCN2C(=O)c3ccccc3C2c2nnnn2-c2ccc3c(c2)OCCO3)cc1OC (centres undefined)	.	.	?	.	-18%	-3
COC(=O)c1cc(S(=O)(=O)N2CCC(c3cc(OC)ccc3OC)C2)c[nH]1 (centres undefined)	2%	-15%	?	-21%	13µM*	-5
O=C(Nc1nccs1)c1ccc(S(=O)(=O)N2CCCCC2)cc1	2%	-21%	-13%	?	2%	22
Clc1ccc(Cl)c(OCCN2CCCC2)c1	.	-10%	10%	-2%	5%	2
CC(C)(C)[C@H]1COC(=O)[C@H](NC(=O)OCC2c3ccccc3-c3ccccc32)C/C=C\C[C@@H](CC(=O)N[C@@H](CO)Cc2ccccc2)C(=O)N1	-5%	-30%	?	?	7.3µM*	21
COc1ccc(-c2cc(=O)oc3cc(O)ccc23)cc1	.	-15%	7.3µM*	-2%	?	17
CC[C@@H]1C(c2ccc(F)cc2)=NN(c2ccc(Br)cc2)[C@H]1C(=O)N1CCOC1=O	-7%[56.1 µM]	-58%	?	?	?	-74*
O=C(CSc1nnc(SCc2ccc(Cl)cc2)s1)N/N=C/c1c[nH]c2ccccc12	22µM*	-64%	?	?	?	1
N#Cc1ccc(NC(=O)CCc2ccc(S(=O)(=O)N3CCOCC3)cc2)cc1	6%	-12%	-7%	-11%	-33%	20
SMILES	TDP1 block	HepG2 viability	DT40 TDP1 no CPT	TGFb inhibitor	TDP1 cell CPT	IL-1B inflam inh
CCOC(=O)c1cnc2ncnn2c1N	1%	-2%	-28%	-11%	-1%	43
Cc1nn(CCC#N)c(N)c1C1(O)C(=O)Nc2c(Cl)cc(Cl)cc21 (centres undefined)	-3%	7%	3.7µM*	-2%	16µM*	134
COc1cccc(/C=C/C(=O)OCC(=O)N2CCCC2)c1OC	-2%	-14%	19%	-1%	-10%	?
COC(=O)c1c(NC(=O)c2ccccc2OC)sc(C(=O)N2CCOCC2)c1C	6%[0.0935 µM]	10%	15µM*	0%	?	-60*
O=C1C[C@@H]2c3c(cccc3CN1Cc1ccc(F)cc1)C[C@@H](O)[C@H]2O	0%	1%	-2%	-11%	10%	5
COc1ccc(N2CCN(C(=O)c3ccc(OCC4CCCO4)cc3)CC2)cc1 (centres undefined)	6%	-20%	-27%	-8%	-16%	3
CCOc1cc(CNCCO)cc(Br)c1OCc1cccs1	4%	-73%	18µM*	?	15µM*	-60*
CCN1CCN(c2ccc(NC(=O)COc3ccccc3Cl)cc2)CC1	2%	-28%	18µM*	-15%	?	-17
CC1(C)CC(=O)C2=C(C1)Nc1[nH]n(-c3ccccc3)c(=O)c1C2c1ccc2c(c1)OCO2 (centres undefined)	9%	0%	5.2µM*	13%	7.3µM*	-7
COc1ccc2cc(S(=O)(=O)N3CCCCC3)ccc2c1S(=O)(=O)N1CCCCC1	3%	-12%	?	?	21µM*	-14
Cc1cccc(C(=O)NNC(=O)C2CCCCC2)c1O	.	33%	23µM*	29%	?	18
O=C1N(Cc2cccc(Cl)c2)C[C@@H]2C[C@@H](c3c[nH]c4ccccc34)N3CCC[C@@]123	.	-18%	15µM*	-1%	?	-20
Cc1ccccc1Nc1ncnc2c1c(-c1ccccc1)cn2-c1ccc(F)cc1	0%	-14%	?	-18%	?	.

High-throughput results (PubChem)
